This is a sample that favours compounds with a hit; in the whole collection about 1.2% have one here.
Giardia FBPA inh-1: inhibitors of Giardia lamblia fructose-1,6-bisphosphate aldolase | A8B2U2 | purified Giardia FBPA | Potency, µM (titrated, usually from 59.6 µM), for inactives: top-dose activity, negative = inhibition, actives largely listed as inhibitors | 0.71% of 290,000 active | AID 2451; further: on the % scale 0 is the no-effect control and ±100 the full control effect; nearly all actives have a fitted effect of over 55% in size
Target sequence (A8B2U2 whole entry, looked up): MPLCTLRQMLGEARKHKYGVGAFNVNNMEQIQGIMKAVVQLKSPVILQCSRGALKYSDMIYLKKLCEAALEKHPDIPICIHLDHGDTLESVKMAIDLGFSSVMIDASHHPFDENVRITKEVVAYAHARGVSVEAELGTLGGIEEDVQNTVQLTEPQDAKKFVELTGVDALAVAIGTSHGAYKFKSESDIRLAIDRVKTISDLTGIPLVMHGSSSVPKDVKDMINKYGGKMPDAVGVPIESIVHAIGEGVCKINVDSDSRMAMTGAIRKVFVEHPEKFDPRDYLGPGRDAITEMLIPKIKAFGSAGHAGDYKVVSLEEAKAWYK
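40 nM FBPA preincubated 10 min at RT with compound (up to 57.5 uM final), then substrate plus GAPDH/TPI/NAD/arsenate coupling and diaphorase/resazurin added. Fluorescence read after 20 min at RT, 525/598 nm.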
TbPYK inhibitor: blocks Trypanosoma brucei pyruvate kinase | 0.12% of 410,000 active | TbPYK enzyme, Kinase-Glo Plus ATP luminescence, 45 min | Potency, µM (doses to about 76.8 µM), for the others: at the highest dose activity, negative = inhibition, hits mostly inhibitors | Q57TT1; further: on the % scale 0 is the no-effect control and ±100 the full control effect; nearly all actives have a fitted effect of over 50% in size
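Screened from lowest to highest concentration, compounds were pinned into TbPYK/substrate mixtures, and ADP (130 uM final) was added. Plates sat at room temperature for 45 min prior to Kinase-Glo Plus detection by luminescence.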
NS1 function inh: blocks influenza NS1 protein function. 0.4% of 270,000 active. Potency, µM (highest dose often 46.1 µM), without a hit: at the top dose activity, positive = more growth; calls by dose curve; further: actives are rising curves; nearly all actives have a fitted effect of over 50% in size
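Growth recovery, yeast-based: influenza A NS1 expressed in S. cerevisiae causes slow growth, and suppressors are detected by OD600. The parent strain without NS1 is used as positive control.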
AMA1-RON2 inh: disrupts binding of P. falciparum AMA1 to RON2. AlphaScreen AMA1-biotinylated RON2 peptide binding. Potency, µM (doses to about 58.2 µM), inactives show at the top dose activity change, negative = inhibition, actives largely listed as inhibitors. 0.2% of 360,000 active. AID 720542;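 further: 0% = vehicle wells and -100% = peptide control; nearly all actives have a fitted effect of over 45% in size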
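AMA1 (3D7) with his tag at 25 nM final met compounds first, then biotinylated RON2 peptide at 25 nM; detection used donor plus acceptor beads, 10 µg/mL apiece, read by AlphaScreen after 30 min at room temperature.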
LmPK inhibitor: inhibitors of Leishmania mexicana pyruvate kinase; 0.37% of 290,000 active; Potency, µM (series often up to 57.5 µM), for inactives: top-dose activity change, negative = inhibition, actives largely listed as inhibitors; purified LmPK, Kinase-Glo ATP luminescence, 1 h; AID 1721; further: on the % scale 0 is the no-effect control and ±100 the full control effect
Target sequence (Q27686 whole entry, looked up): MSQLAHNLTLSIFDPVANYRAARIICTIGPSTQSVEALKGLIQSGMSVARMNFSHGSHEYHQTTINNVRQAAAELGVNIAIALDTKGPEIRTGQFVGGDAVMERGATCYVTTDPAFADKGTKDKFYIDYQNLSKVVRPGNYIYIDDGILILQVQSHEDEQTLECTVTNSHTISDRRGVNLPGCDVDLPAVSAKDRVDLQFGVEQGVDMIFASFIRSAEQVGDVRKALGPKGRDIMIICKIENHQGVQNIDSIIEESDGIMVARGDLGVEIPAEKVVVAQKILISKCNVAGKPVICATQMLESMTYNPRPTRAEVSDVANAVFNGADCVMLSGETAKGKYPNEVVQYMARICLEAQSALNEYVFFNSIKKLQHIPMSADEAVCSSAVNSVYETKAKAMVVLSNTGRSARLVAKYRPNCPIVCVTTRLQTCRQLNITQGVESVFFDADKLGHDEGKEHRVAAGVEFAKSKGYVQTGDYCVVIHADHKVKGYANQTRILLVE
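ATP generated from ADP (0.1 mM) and PEP (0.5 mM) by 0.1 nM LmPK over 1 h at room temperature (pH 7.2 imidazole buffer) was detected by coupled luciferase luminescence. Values were normalized to uninhibited and no-enzyme wells.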
Giardia growth: inhibitors of Giardia lamblia growth. AID 2785. shares compounds with Giardia FBPA inh-1. 5% of 1,500 active. Giardia lamblia trophozoite growth inhibition. Potency, µM (doses to about 57.5 µM), without a hit: at the highest dose activity change, negative = inhibition, actives largely listed as inhibitors;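 further: trophozoites exposed to compound for 48 h at 37 °C; on the % scale 0 is the no-effect control and ±100 the full control effect; nearly all actives have a fitted effect of over 70% in size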
Mammal cell tox: counter-screen for Giardia aldolase inhibitors: mammalian cell toxicity | shares compounds with Giardia FBPA inh-1 | mammalian cell viability counter-screen, qHTS | Potency, µM (doses to about 57.5 µM), for inactives: at the highest dose viability change, negative = toxicity, usual class: inhibitors | 4% of 1,500 active | AID 2786;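 further: Chinese hamster ovary cells used as mammalian cytotoxicity surrogate; viability measured as cellular ATP by luminescence; compound exposure lasted 48 h before reading; on the % scale 0 is the no-effect control and ±100 the full control effect; nearly all actives have a fitted effect of over 60% in size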
Giardia FBPA inh-2: confirmation of Giardia fructose-bisphosphate aldolase inhibitors; Potency, µM (highest dose often 57.5 µM), inactives show at the highest dose activity change, negative = inhibition, most hits filed as inhibitors; shares compounds with Giardia FBPA inh-1; purified Giardia aldolase enzyme activity, qHTS; 5% of 1,500 active; AID 2787; further: on the % scale 0 is the no-effect control and ±100 the full control effect; nearly all actives have a fitted effect of over 45% in size
Rabbit FBPA inh: selectivity test for Giardia aldolase inhibitors: rabbit aldolase | AID 2794 | 4% of 1,500 active | shares compounds with Giardia FBPA inh-1 | Rabbit muscle FBPA enzyme inhibition, selectivity counter-screen | Potency, µM (series often up to 57.5 µM), inactives show at the top dose activity, negative = inhibition, hits mostly inhibitors; further: on the % scale 0 is the no-effect control and ±100 the full control effect; nearly all actives have a fitted effect of over 60% in size
GAPDH counter: GAPDH inhibition flagged for Giardia aldolase hits; GAPDH coupling enzyme counterscreen, biochemical, qHTS; Potency, µM (series often up to 57.5 µM), inactives show top-dose activity change, negative = inhibition, hits mostly inhibitors; 6% of 1,500 active; AID 2795; shares compounds with Giardia FBPA inh-1; further: on the % scale 0 is the no-effect control and ±100 the full control effect; nearly all actives have a fitted effect of over 55% in size
Numbers without * were called inactive; u = inconclusive; x = no result shown; [ ] = another dose, or the depositor's remark. Unless noted, the call rests on the fitted dose curve; in most records, active means well fitted curve in the direction sought with a large enough effect; inconclusive means small, poorly fitted or top-dose-only effect, or another doubt; inactive means no such curve, though single readings can be large; an effect the other way counts as inactive or inconclusive. Potency means the concentration at half of the fitted maximal effect.

SMILES	Giardia FBPA inh-1	TbPYK inhibitor	NS1 function inh	AMA1-RON2 inh	LmPK inhibitor	Giardia growth	Mammal cell tox	Giardia FBPA inh-2	Rabbit FBPA inh	GAPDH counter
Cc1ccc(C)c(N2CCN(C(=O)c3ccc4nc(-c5ccco5)c(-c5ccco5)nc4c3)CC2)c1	x	-8%	u	2%	4%	x	x	x	x	x
O=C(NN1C(=O)/C(=C/c2ccc(O)c(O)c2)SC1=S)c1ccccc1	14µM*	u	24%	u	-17%	-4%	-9%	-20%	-25%	0%
O=C(Nc1ncn[nH]1)c1ccccc1O	20µM*	-1%	-4%	91%	-2%	u	-3%	-12%	-3%	8%
COC(=O)c1ccc(C(=O)OC)c(NC(=O)CSc2cccc[n+]2[O-])c1	11µM*	-22%	-281%	86%	3%	-6%	u	-15%	-14%	-6%
CCOC(=O)c1[nH]cnc1C(=O)O	18µM*	2%	-2%	17%	1%	21%	5%	5%	1%	4%
COc1cc(S(=O)(=O)NCCN2CCOCC2)ccc1-n1cnnn1	18µM*	5%	x	-3%	-10%	4%[10.4 µM]	3%	-1%	13%	5%
O=C(NC(=S)N1C[C@H]2C[C@H](C1)c1cccc(=O)n1C2)c1ccc(Cl)cc1	u	-19%	1%	117%	-15%	x	x	x	x	x
O=C(CNC1CC1)Nc1cc(C(F)(F)F)ccc1Cl	7.9µM*	1%	7%	-12%	-11%	u	-12%	-2%	4%	5%
NS(=O)(=O)c1cc(-c2nn[nH]n2)c(NCc2cccs2)cc1Cl	x	0%	x	x	x	x	x	x	x	x
COc1ccc(Br)cc1CN(C)CC(=O)NCc1ccc(F)cc1	14µM*	-3%	1%	u	-8%	-15%[10.4 µM]	-4%	2%	1%	14%
O=C(N/N=C/C=C/c1ccccc1)c1ccccn1	-24%	-7%	-4%	65%	-1%	x	x	x	x	x
CCN(CC)c1ccc2c(Cl)c(Br)c(=O)oc2c1	2%	-1%	-110%	98%	1%	x	x	x	x	x
CCCC[C@@H]1C[C@H]1C(NC(=O)c1ccccc1)c1ccc(C(=O)OC)cc1 (stereo partly specified)	4%	x	x	x	x	x	x	x	x	x
CCNC(=O)C1CCCN1C(=O)C(CCCN=C(N)N)NC(=O)C(CC(C)C)NC(=O)C(Cc1cn(Cc2ccccc2)cn1)NC(=O)C(Cc1ccc(O)cc1)NC(=O)C(CO)NC(=O)C(Cc1c[nH]c2ccccc12)NC(=O)C(Cc1cnc[nH]1)NC(=O)C1CCC(=O)N1 (stereo unspecified)	10µM*	-1%	-47%	38%	-6%	16%[38.3 µM]	2%	-4%	13%	0%
COc1ccc(N2CCN(c3csc4ccc(Cl)cc4c3=O)CC2)cc1	x	3%	x	x	x	x	x	x	x	x
CCOc1ccc(C(C)=O)cc1Cc1c(O)[nH]c(=S)[nH]c1=O	22µM*	-27%	27%	7%	-8%	-16%	1%	-8%	1%	-16%
Nc1nc(SCC(=O)c2ccc(Br)cc2)c2[nH]cnc2n1	x	x	-2%	x	x	x	x	x	x	x
O=c1cnnc(N/N=C/C2CC=CCC2)[nH]1 (stereo unspecified)	20µM*	-4%	x	-4%	-3%	u	17%	5%	13%	5%
COc1ccc(CN2CCN(Cc3ccccc3F)CC2)cc1OC	16µM*	17%	22%	u	1%	0%	9%	-7%	7%	-16%
CCN(c1ccccc1)C(CNS(=O)(=O)c1ccccc1)c1ccccc1 (stereo unspecified)	x	1%	x	x	x	x	x	x	x	x
CN1CCN(c2ncc3nc(CCc4ccccc4)c(=O)n(C)c3n2)CC1	0%	x	x	x	x	x	x	x	x	x
O=C1Oc2ccccc2C(=O)C1C(CC(O)c1ccc(-c2ccc(Br)cc2)cc1)c1ccccc1 (stereo unspecified)	x	0%	x	x	x	x	x	x	x	x
COc1ccccc1CN1CCN(C(=O)COc2ccc3ccccc3c2)CC1	20µM*	-1%	-15%	u	0%	11%[10.4 µM]	7%	-2%	15%	1%
O=C(Nc1nc2ccccc2[nH]1)c1cc(F)cc(F)c1	10%	0%	-7%	85%	-4%	x	x	x	x	x
C=CCc1ccc(OCCOc2cccc3ccc(C)nc23)c(OC)c1	11µM*	24%	-49%	-27%	-6%	u	-19%	-22%	-13%	-9%
SMILES	Giardia FBPA inh-1	TbPYK inhibitor	NS1 function inh	AMA1-RON2 inh	LmPK inhibitor	Giardia growth	Mammal cell tox	Giardia FBPA inh-2	Rabbit FBPA inh	GAPDH counter
CCC(C)N(C)C1CCN(C(=S)Nc2cccc(SC)c2)CC1 (stereo unspecified)	10µM*	-2%	x	1%	0%	8%[38.3 µM]	-18%	-4%	-4%	-3%
CC(/C=N/n1c(-c2cc(C)[nH]n2)n[nH]c1=S)=C\c1ccco1	2.5µM*	u	7%	95%	7%	-14%[38.3 µM]	-1%	u	-4%	-10%
CN(C)S(=O)(=O)c1cccc(-n2sc3ccccc3c2=O)c1	14µM*	4µM*	x	8%	-2%	u	u	-5%	22µM*	-15%
CN(C)c1ccc(C(CNC(=O)c2ccccc2F)c2c[nH]c3ccccc23)cc1 (stereo unspecified)	8%	-6%	16%	-11%	-6%	x	x	x	x	x
O=C(Oc1ccccc1)N1CCC2(CCCN(c3ncccn3)C2)CC1	-7%	0%	x	x	x	x	x	x	x	x
Oc1[nH]c2ccccc2c1N=NC(=S)N1CCOCC1	18µM*	u	-62%	-48%	22µM*	2%[10.4 µM]	40µM*	10%	0%	-8%
C/C(CCC1CC(C)(C)OC1=O)=N\NC(N)=S (stereo unspecified)	18µM*	7%	-4%	36%	-5%	43%	-12%	7%	4%	6%
N#Cc1ccc(Cl)cc1NC(=O)CNCc1cccs1	16µM*	35%	4%	60%	-3%	u	9%	2%	4%	8%
O=[N+]([O-])c1ccccc1/C=C/CN1CCN(Cc2ccc3c(c2)OCO3)CC1	11µM*	5%	1%	-20%	-4%	-8%[10.4 µM]	7%	-7%	0%	9%
CCN1CCN(CC(=O)Nc2c(OC)cccc2OC)CC1	13µM*	3%	9%	-13%	-6%	7%[10.4 µM]	-1%	-1%	-2%	5%
CCOc1cc(-c2nnc(SCC(=O)NCc3ccccc3)nc2-c2ccc(OC)c(OCC)c2)ccc1OC	x	0%	x	x	x	x	x	x	x	x
CCn1c(=O)c2cc(C(=O)Nc3cc(F)ccc3F)sc2c2ccccc21	x	0%	x	x	x	x	x	x	x	x
COC(=O)c1ccccc1OCCCCN1CC(C)OC(C)C1 (stereo unspecified)	u	21%	4%	-5%	-3%	x	x	x	x	x
